The panel holds about 83,000 compounds, 20% with a hit somewhere; the sample as a whole holds those more often.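 Each cell line was grown in a 96-well plate and treated with one concentration of compound for 48 hours. Values below 10 were considered active.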 Activity calls are given as the source filed them.
How the values were obtained:
Test in all cases: NCI-60 one-dose screen, 48 h (100 = growth as untreated, 0 = no growth, -100 = all killed)
Conditions in all cases: 10 µM unless noted
HT29 colon = test system: HT29 colon
SNB-75 CNS = test system: SNB-75 CNS
SNB-19 CNS = test system: SNB-19 CNS
U251 CNS = test system: U251 CNS
SK-MEL-5 melanoma = test system: SK-MEL-5 melanoma
LOX IMVI melanoma = test system: LOX IMVI melanoma
SK-MEL-28 melanoma = test system: SK-MEL-28 melanoma
SK-MEL-2 melanoma = test system: SK-MEL-2 melanoma
EKVX NSCLC = test system: EKVX NSCLC
SN12C renal = test system: SN12C renal
UO-31 renal = test system: UO-31 renal
TK-10 renal = test system: TK-10 renal
ACHN renal = test system: ACHN renal
CAKI-1 renal = test system: CAKI-1 renal
A498 renal = test system: A498 renal
CCRF-CEM leukemia = test system: CCRF-CEM leukemia
MOLT-4 leukemia = test system: MOLT-4 leukemia
SR leukemia = test system: SR leukemia
UACC-62 melanoma = test system: UACC-62 melanoma
PC-3 prostate = test system: PC-3 prostate

Measured: growth

O=C1/C(=C/c2ccc3cccc(Cl)c3n2)SC(=S)N1CCc1ccc(O)cc1
inactive: HT29 colon 107% | SNB-75 CNS 50.7% | SNB-19 CNS 97.5% | U251 CNS 94% | SK-MEL-5 melanoma 95.8% | LOX IMVI melanoma 80.7% | SK-MEL-28 melanoma 108% | SK-MEL-2 melanoma 101% | EKVX NSCLC 83.7% | SN12C renal 87.1% | UO-31 renal 39.8% | TK-10 renal 129% | ACHN renal 82.6% | CAKI-1 renal 51% | A498 renal 58.6% | MOLT-4 leukemia 48.9% | SR leukemia 79%
active: CCRF-CEM leukemia 6.53%

Nc1ncc(-c2cnn(C3CCNCC3)c2)cc1-c1nc2cc(Cl)ccc2o1
active: HT29 colon -100% | SNB-75 CNS -97.9% | SNB-19 CNS -91.1% | U251 CNS -100% | UACC-62 melanoma -100% | LOX IMVI melanoma -96.9% | SK-MEL-28 melanoma -100% | SK-MEL-2 melanoma -90.8% | EKVX NSCLC -27.6% | SN12C renal -100% | UO-31 renal -100% | TK-10 renal -94.1% | ACHN renal -96.8% | CAKI-1 renal -76.9% | A498 renal -99.9% | CCRF-CEM leukemia -100% | MOLT-4 leukemia -91.8%

CCN1C[C@@H](C)n2c(c(O)c3c(=O)n(Cc4ccc(F)c(Cl)c4)nc(C(=O)NC)c32)C1=O
active: UACC-62 melanoma -4.84% | SN12C renal 9.18% | A498 renal -7.58% | SR leukemia 2.73%
inactive: HT29 colon 106% | SNB-75 CNS 20.2% | SNB-19 CNS 12% | PC-3 prostate 69.4% | SK-MEL-5 melanoma 15.1% | SK-MEL-28 melanoma 28.9% | UO-31 renal 11% | TK-10 renal 31.6% | ACHN renal 13.7% | CAKI-1 renal 15.9% | CCRF-CEM leukemia 40.4% | MOLT-4 leukemia 21.6%

O=C(Nc1ccc(C2=NCCCN2)cc1)Nc1ccc(C2=NCCCN2)cc1
inactive: HT29 colon 92.4% | SNB-75 CNS 94.5% | SNB-19 CNS 96.7% | U251 CNS 93.7% | SK-MEL-5 melanoma 69.7% | LOX IMVI melanoma 89.9% | SK-MEL-2 melanoma 49% | EKVX NSCLC 64.1% | SN12C renal 94.8% | UO-31 renal 90.1% | TK-10 renal 109% | ACHN renal 87.7% | CAKI-1 renal 79.3% | A498 renal 77.4% | CCRF-CEM leukemia 73% | MOLT-4 leukemia 71.6% | SR leukemia 69.8%

COc1cc(/C=C/C(=O)c2ccc(F)cc2)ccc1OCCCCCOc1cc2c(cc1OC)C(=O)N1CCCC1C=N2 (stereo not given)
active: HT29 colon -18.8% | SNB-75 CNS -57.5% | SNB-19 CNS 2.88% | U251 CNS -77.5% | UACC-62 melanoma -92.4% | LOX IMVI melanoma -94% | SK-MEL-28 melanoma -48% | SK-MEL-2 melanoma -18% | EKVX NSCLC -20.9% | SN12C renal -2.73% | TK-10 renal -9.06% | ACHN renal -9.07% | CAKI-1 renal -1.54% | A498 renal -65.5% | MOLT-4 leukemia -28.9% | SR leukemia -32.6%

CCOC(=O)C1=NN(c2ccc(Cl)cc2)C2C3N(c4ccc(Cl)cc4)N=C(C(=O)OCC)N3c3ccccc3N12 (stereo not given)
inactive: HT29 colon 93.3% | SNB-75 CNS 91.1% | SNB-19 CNS 118% | U251 CNS 114% | UACC-62 melanoma 101% | LOX IMVI melanoma 113% | SK-MEL-28 melanoma 108% | SK-MEL-2 melanoma 102% | EKVX NSCLC 104% | SN12C renal 111% | UO-31 renal 92.6% | TK-10 renal 119% | ACHN renal 121% | A498 renal 131% | MOLT-4 leukemia 47.4% | SR leukemia 40.4%

COc1ccccc1[C@H]1c2[nH]c3ccccc3c2C[C@H]2C(=O)N(CCCCCCC(=O)NO)CC(=O)N12
inactive: HT29 colon 23.4% | SNB-19 CNS 67.3% | U251 CNS 46.6% | UACC-62 melanoma 23.7% | LOX IMVI melanoma 32.7% | SK-MEL-28 melanoma 18.6% | SK-MEL-2 melanoma 59.5% | EKVX NSCLC 74.7% | SN12C renal 56.9% | UO-31 renal 44.7% | TK-10 renal 48.2% | ACHN renal 35.1% | CAKI-1 renal 55.5% | A498 renal 31.9% | MOLT-4 leukemia 11% | SR leukemia 19.3%
active: SNB-75 CNS -6.11% | CCRF-CEM leukemia 5.22%

O=[N+]([O-])c1ccc(N/N=C\c2ccccc2[N+](=O)[O-])nc1
inactive: HT29 colon 104% | SNB-75 CNS 103% | SNB-19 CNS 99.4% | PC-3 prostate 99.7% | SK-MEL-5 melanoma 105% | UACC-62 melanoma 96.7% | LOX IMVI melanoma 105% | SK-MEL-28 melanoma 110% | SK-MEL-2 melanoma 95.6% | EKVX NSCLC 101% | SN12C renal 103% | UO-31 renal 97.8% | TK-10 renal 116% | ACHN renal 102% | CAKI-1 renal 83% | A498 renal 83.4% | CCRF-CEM leukemia 97.8% | MOLT-4 leukemia 93.5% | SR leukemia 92.4%

ClC1=C(Cl)C(Cl)=C(Cl)C1=Cc1ccc(Cl)cc1
inactive: SNB-75 CNS 97.5% | SNB-19 CNS 76.4% | SK-MEL-5 melanoma 100% | UACC-62 melanoma 58.6% | SK-MEL-28 melanoma 116% | SK-MEL-2 melanoma 99.7% | SN12C renal 47.2% | ACHN renal 29% | A498 renal 27.2%
active: HT29 colon -30.1% | PC-3 prostate -36.1% | LOX IMVI melanoma -85.5% | EKVX NSCLC -22.6% | UO-31 renal -56.9% | TK-10 renal 8.54% | CAKI-1 renal -63.5% | MOLT-4 leukemia 0.492% | SR leukemia -14.1%
